Source: publication PMC11006913

target: T1, NKX2-6 (Homo sapiens, UniProt A6NCS4 118-204, R150C); experiment: PBM; 200 nM protein, PBS; details: dsDNA, one strand shown
T1 sequence: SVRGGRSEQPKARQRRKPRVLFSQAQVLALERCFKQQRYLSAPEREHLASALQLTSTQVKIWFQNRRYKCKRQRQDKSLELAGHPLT

First: AAGAAGTG
Second: CGCTCACC
The binding signal of the first is higher: 11.2 upbm affinity estimate (log intensity, higher = more binding, comparable within an allelic series) for the first, 9.46 upbm affinity estimate (log intensity, higher = more binding, comparable within an allelic series) for the second.

First: AGTAAGTA
Second: GCATGCGC
The binding signal of the first is higher: 11.1 upbm affinity estimate (log intensity, higher = more binding, comparable within an allelic series) for the first, 9.48 upbm affinity estimate (log intensity, higher = more binding, comparable within an allelic series) for the second.

Going from CACTCTCA to AACCGCCC, the binding signal falls from 10.9 upbm affinity estimate (log intensity, higher = more binding, comparable within an allelic series) to 9.72 upbm affinity estimate (log intensity, higher = more binding, comparable within an allelic series).

Compared with CGGTTAGC, AAACGGCC is higher in binding signal: 9.51 upbm affinity estimate (log intensity, higher = more binding, comparable within an allelic series) for the first, 9.82 upbm affinity estimate (log intensity, higher = more binding, comparable within an allelic series) for the second.

Compared with CTACTTTA, GCGGACCA is lower in binding signal: 11 upbm affinity estimate (log intensity, higher = more binding, comparable within an allelic series) for the first, 9.48 upbm affinity estimate (log intensity, higher = more binding, comparable within an allelic series) for the second.

First: CCCGGGGA
Second: ACAGCGGG
The binding signal of the first is lower: 9.42 upbm affinity estimate (log intensity, higher = more binding, comparable within an allelic series) for the first, 9.46 upbm affinity estimate (log intensity, higher = more binding, comparable within an allelic series) for the second.

Compared with ACCGACGC, TACAAGTA is higher in binding signal: 9.5 upbm affinity estimate (log intensity, higher = more binding, comparable within an allelic series) for the first, 11.3 upbm affinity estimate (log intensity, higher = more binding, comparable within an allelic series) for the second.

Going from GACCTGGC to AAAAAGTG, the binding signal rises from 9.43 upbm affinity estimate (log intensity, higher = more binding, comparable within an allelic series) to 11.2 upbm affinity estimate (log intensity, higher = more binding, comparable within an allelic series).

Going from CACCCCGC to GGCGGGAC, the binding signal rises from 9.31 upbm affinity estimate (log intensity, higher = more binding, comparable within an allelic series) to 9.37 upbm affinity estimate (log intensity, higher = more binding, comparable within an allelic series).

Compared with GACGCCCC, CGCCAACC is lower in binding signal: 9.56 upbm affinity estimate (log intensity, higher = more binding, comparable within an allelic series) for the first, 9.44 upbm affinity estimate (log intensity, higher = more binding, comparable within an allelic series) for the second.

First: GGTCTGCA
Second: CCCCCATC
The binding signal of the first is higher: 9.86 upbm affinity estimate (log intensity, higher = more binding, comparable within an allelic series) for the first, 9.53 upbm affinity estimate (log intensity, higher = more binding, comparable within an allelic series) for the second.

Compared with CGGGCGGA, AATCCGCC is higher in binding signal: 9.09 upbm affinity estimate (log intensity, higher = more binding, comparable within an allelic series) for the first, 9.75 upbm affinity estimate (log intensity, higher = more binding, comparable within an allelic series) for the second.

Compared with GATCCGAC, GGGGAACC is higher in binding signal: 9.56 upbm affinity estimate (log intensity, higher = more binding, comparable within an allelic series) for the first, 9.63 upbm affinity estimate (log intensity, higher = more binding, comparable within an allelic series) for the second.

Compared with CTTGCCGC, CCGTAGCG is lower in binding signal: 9.53 upbm affinity estimate (log intensity, higher = more binding, comparable within an allelic series) for the first, 9.34 upbm affinity estimate (log intensity, higher = more binding, comparable within an allelic series) for the second.

First: CGCCCCGC
Second: AAGCCACG
The binding signal of the first is higher: 9.59 upbm affinity estimate (log intensity, higher = more binding, comparable within an allelic series) for the first, 9.49 upbm affinity estimate (log intensity, higher = more binding, comparable within an allelic series) for the second.

Compared with CCCGCACA, GGCATCCC is lower in binding signal: 9.66 upbm affinity estimate (log intensity, higher = more binding, comparable within an allelic series) for the first, 9.47 upbm affinity estimate (log intensity, higher = more binding, comparable within an allelic series) for the second.

First: CTGACCCC
Second: CGGACGGC
The binding signal of the first is higher: 9.6 upbm affinity estimate (log intensity, higher = more binding, comparable within an allelic series) for the first, 9.24 upbm affinity estimate (log intensity, higher = more binding, comparable within an allelic series) for the second.

Compared with CCCGCCGA, GAGGCGGA is higher in binding signal: 9.28 upbm affinity estimate (log intensity, higher = more binding, comparable within an allelic series) for the first, 9.49 upbm affinity estimate (log intensity, higher = more binding, comparable within an allelic series) for the second.

Going from ACCTCCCC to CAAGAGGG, the binding signal rises from 9.56 upbm affinity estimate (log intensity, higher = more binding, comparable within an allelic series) to 10.9 upbm affinity estimate (log intensity, higher = more binding, comparable within an allelic series).

Compared with ACGGGGTC, AGCCCCTG is higher in binding signal: 9.58 upbm affinity estimate (log intensity, higher = more binding, comparable within an allelic series) for the first, 9.59 upbm affinity estimate (log intensity, higher = more binding, comparable within an allelic series) for the second.
